Results as given in the supplement of paper PMC6555819.

Tests used:
Test in all cases: PBM binding z-score (relative to random genomic background probes); higher = stronger binding; sequences stand for … in GC…GCGATTGACAGCGTAGAATGAAGG
[1] = system: FXR:RXRa (NR concentration 270 nM, RXRa partner concentration 90 nM)
In short: (§1)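 Antibodies against each partner of ligand-free nuclear receptor dimers (one per run) detected binding on custom Agilent 4×180K protein-binding microarrays after 1 h incubation. The double-stranded probes had 34-nt variable regions carrying direct-repeat seeds, single-nucleotide variants, half-site ablations and random human genomic background sequences. Binding z-scores, from regression-normalized fluorescence, use the random background probes as reference.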

[2] = system: LXRa:RXRa (NR concentration 270 nM, RXRa partner concentration 90 nM)
In short: as §1

[3] = system: LXRa homodimer (NR concentration 270 nM)
In short: as §1

[4] = system: LXRb:RXRa (NR concentration 270 nM, RXRa partner concentration 90 nM)
In short: as §1

[5] = system: LXRb homodimer (NR concentration 270 nM)
In short: as §1

[6] = system: PPARa:RXRa (NR concentration 270 nM, RXRa partner concentration 90 nM)
In short: as §1

[7] = system: PPARg:RXRa (NR concentration 180 nM, RXRa partner concentration 90 nM)
In short: as §1

[8] = system: PPARg:RXRa 270nM:90nM, anti-RXR (NR concentration 270 nM, RXRa partner concentration 90 nM)
In short: as §1

[9] = system: PPARg:RXRa 30nM:10nM, anti-RXR (NR concentration 30 nM, RXRa partner concentration 10 nM)
In short: as §1

[10] = system: PPARg:RXRa 90nM:30nM, anti-RXR (NR concentration 90 nM, RXRa partner concentration 30 nM)
In short: as §1

[11] = system: PPARg:RXRa DBDmut IVT, anti-RXR (DBD mutation: RXRa K156A/R161A, NR concentration 270 nM, RXRa partner concentration 90 nM)
In short: as §1

[12] = system: PPARg:RXRa IVT, anti-PPARg (NR concentration 270 nM, RXRa partner concentration 90 nM)
In short: as §1

[13] = system: PPARg DBDmut:RXRa IVT, anti-PPARg (DBD mutation: PPARg1 K132A/R137A, NR concentration 270 nM, RXRa partner concentration 90 nM)
In short: as §1

[14] = system: PPARg DBDmut IVT, anti-PPARg (DBD mutation: PPARg1 K132A/R137A, NR concentration 270 nM)
In short: as §1

[15] = system: PPARg homodimer (NR concentration 180 nM)
In short: as §1

[16] = system: PXR:RXRa (NR concentration 270 nM, RXRa partner concentration 90 nM)
In short: as §1

[17] = system: PXR homodimer (NR concentration 270 nM)
In short: as §1

[18] = system: RARa:RXR (NR concentration 270 nM, RXRa partner concentration 90 nM)
In short: as §1

[19] = system: RARa homodimer (NR concentration 270 nM)
In short: as §1

[20] = system: RARb:RXRa (NR concentration 270 nM, RXRa partner concentration 90 nM)
In short: as §1

| Sequence | PBM binding z-score [1] | PBM binding z-score [2] | PBM binding z-score [3] | PBM binding z-score [4] | PBM binding z-score [5] | PBM binding z-score [6] | PBM binding z-score [7] | PBM binding z-score [8] | PBM binding z-score [9] | PBM binding z-score [10] | PBM binding z-score [11] | PBM binding z-score [12] | PBM binding z-score [13] | PBM binding z-score [14] | PBM binding z-score [15] | PBM binding z-score [16] | PBM binding z-score [17] | PBM binding z-score [18] | PBM binding z-score [19] | PBM binding z-score [20] |
| --- | --- | --- | --- | --- | --- | --- | --- | --- | --- | --- | --- | --- | --- | --- | --- | --- | --- | --- | --- | --- |
| TAATATAGGTAATACAGGTGAAAGTCGGCATCTA | 0.455 | 1.04 | 0.599 | 0.603 | 0.797 | 2.57 | 3.18 | 3 | 2 | 2.17 | 5.72 | 5.56 | 2.44 | 1.91 | 1.32 | 0.362 | 0.607 | 0.476 | 1.83 | 0.621 |
| CGAACGAGGGCATGAGTTGTTAGCAAATGCCGAT | 0.401 | 0.0861 | -0.503 | 0.156 | -1.1 | 1.01 | 1.08 | 1.21 | -0.27 | 0.425 | 3.23 | 2.05 | -0.603 | -0.6 | -0.0331 | 0.251 | -0.0972 | 0.245 | -0.393 | 1.98 |
| TCCAGTAGGTTAGTCGGGGCATTCAGCCAACATA | 0.407 | 0.471 | 0.422 | 0.794 | -0.477 | 1.38 | 0.45 | 2.08 | 2.7 | 2.41 | 3.62 | 3.02 | -0.197 | -0.452 | 0.925 | 0.439 | 0.18 | 0.346 | 0.0406 | 0.79 |
| CGTCCAAGGTCAAAGGTTAGTGAAGAGATGACGG | 7.74 | 5.92 | 1.42 | 5.09 | 1.54 | 6.47 | 8.94 | 7.84 | 7.41 | 8.3 | 3.36 | 4.86 | 2.1 | 1.08 | 6 | 6.05 | 1.47 | 7.8 | 1.93 | 5.22 |
| TCTTGTGGATCAATAGAGGTTAAGAAAGTGCGCT | 0.938 | 3.27 | 0.355 | 1.91 | 0.376 | 1.63 | -0.178 | 1.51 | 2.31 | 1.64 | 1.7 | 0.901 | 0.673 | 0.819 | 0.64 | 2.88 | 0.306 | 1.69 | 0.244 | 0.915 |
| CAAACTAGGTCAAGAAAGGTCAAAGTCGAATGAC | 7.13 | 7.84 | 7.14 | 6.98 | 2.48 | 6.35 | 8.96 | 7.74 | 5.91 | 7.85 | 8.14 | 8.39 | 1.43 | 1.46 | 4.85 | 6.73 | 3.25 | 7.01 | 3.23 | 5.44 |
| ATACCAAGGTGCTCGTGAGGTCGTTGATACTAAC | 0.689 | 0.535 | 0.19 | 0.834 | -0.238 | 0.836 | 0.126 | -0.218 | -0.413 | -0.131 | -0.245 | 0.0535 | 0.246 | 0.215 | 0.541 | 2.27 | 0.582 | 1.85 | -0.377 | 0.57 |
| GCTGCTAGGTCAGGGTGGTCAGCTAACGGGTACG | 1.3 | 1.02 | -0.198 | 0.35 | -0.645 | 2.03 | 1.63 | 1.95 | -0.181 | 1.09 | 2.9 | 2.83 | 0.0307 | -1.27 | 1.2 | 0.451 | -0.345 | 1.03 | 0.165 | 3.61 |
